In ChEMBL document CHEMBL3433997, “St. Jude Leishmania screening dataset” (2016):

The compounds below were run against Solute carrier family 2, facilitated glucose transporter member 1 (Homo sapiens) (UniProt P11166) (assay: ST_JUDE_LEISH: Cytotoxicity at 2uM final concentration against transgenic Leishmania Mexicana promastigotes LmGLUT1 that are glucose transport deficient and complemented with the human glucose transporter GLUT1. Activity is measured by DNA content using SYBR green in vitro).
Sequence of Solute carrier family 2, facilitated glucose transporter member 1 (Homo sapiens) (P11166 whole entry): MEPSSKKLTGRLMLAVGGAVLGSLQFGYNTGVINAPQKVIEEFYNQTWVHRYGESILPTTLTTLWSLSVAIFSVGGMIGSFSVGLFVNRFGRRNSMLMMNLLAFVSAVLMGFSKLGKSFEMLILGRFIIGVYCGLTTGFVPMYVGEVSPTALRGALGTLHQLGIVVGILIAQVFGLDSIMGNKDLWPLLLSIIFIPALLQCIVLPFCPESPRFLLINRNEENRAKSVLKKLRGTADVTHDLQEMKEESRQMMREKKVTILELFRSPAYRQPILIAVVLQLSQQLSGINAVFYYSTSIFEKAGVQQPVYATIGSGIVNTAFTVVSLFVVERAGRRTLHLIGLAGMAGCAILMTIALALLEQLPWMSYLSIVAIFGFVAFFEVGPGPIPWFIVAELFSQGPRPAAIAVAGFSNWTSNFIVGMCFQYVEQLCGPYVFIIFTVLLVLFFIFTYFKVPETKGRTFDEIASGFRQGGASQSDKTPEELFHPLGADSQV
Format: functional
Compound `N=C(N)CCN(Cc1ccc(Cl)cc1)c1ccc(Cl)cc1` has an inhibition of 0.7%.
For `CCOC(=O)c1cccc(NC(=N)Nc2nc(C)cc(NCCc3ccccc3)n2)c1`, the inhibition was 7.04%.
For `Nc1nc(N)c2cc(Cc3ccccc3Cl)cnc2n1`, the inhibition was -0.18%.
`CN1CCN(S(=O)(=O)c2ccc3nccc(Nc4ccc(Oc5ccccc5)cc4)c3c2)CC1` gave an inhibition of -3.11%.
Work on `COc1ccc(CC2(c3ccc(F)cc3)N=C(N)N(CCCc3ccccc3)C2=O)cc1` (stereo not given) yielded an inhibition of 5.85%.
For `CC(=O)N(Cc1nc(-c2cc(C(F)(F)F)cc(C(F)(F)F)c2)cs1)c1c(C)cccc1C`, the inhibition was 4.36%.
With `COc1ccc(NC(=O)c2ccc3[nH]c(-c4ccc(Cl)cc4)cc3c2)cc1OCCN(C)C` the inhibition was 2.93%.
`Cc1ccc(NC(=O)Nc2ccc(Br)cc2)cc1OCCN(C)C` showed an inhibition of 5.98%.
`O=C(/C=C/c1ccc(Cl)c(Cl)c1)NCCCCCN1CCC(CCNC(=O)Cc2ccc(Cl)cc2)CC1` gave an inhibition of 1.7%.
With `Cc1cc(N[C@@H](CC(C)C)C(=O)NCc2cccc(F)c2)nc(Nc2ccccc2)n1` the inhibition was 4.15%.
In the case of `COc1c(C2CCN(CCCCNC(=O)c3ccc(-c4ccc(Cl)cc4)cn3)CC2)ccc2c1CCCC2`, the inhibition is reported as -1.51%.
With `CCCc1cc(=O)oc2cc(OC)c(C(=O)CC(C)C)c(OC)c12` the inhibition was 0.58%.
Compound `CCCc1cc(Cc2cnc(N)nc2N)ccc1OCCCCCC(=O)O` has an inhibition of 1.42%.
With `Fc1ccc2[nH]c(-c3ccc(-c4cccc(CN5CCC(CCN6CCCCC6)CC5)c4)cc3)nc2c1` the inhibition was 2.93%.
`CC(C)Cn1cc(C2CCN(CCN3CCC(CNC(=O)c4ccc(NC(=O)c5cc(Cl)cc(Cl)c5)cc4)CC3)CC2)c2ccccc21` was tested, and the inhibition was 1.27%.
